Test results taken from PubChem BioAssay AID504848 (National Center for Advancing Translational Sciences (NCATS), 2011).
Hit rate of the full screen: of about 2,300 compounds, about 1,400 (61%) were called active. Another 29% or so got no clear call; they are omitted. The call rests on the fitted dose curve; in most records, active means well fitted inhibition curve with a large enough effect; inconclusive means small, poorly fitted or top-dose-only effect, or effect the other way; inactive means no such curve, though single readings can be large or run the other way. The set was probably picked from earlier hits. Some of the results follow.

Assay: Confirmation screen for delayed death inhibitors of the malarial parasite plastid, 96 hour incubation; further: nearly all actives have a fitted effect of over 60% in size
Details: P. falciparum luciferase growth in erythrocytes; series mostly up to 28.7 µM
How it was run: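 Erythrocytes infected with luciferase-expressing P. falciparum (2% hematocrit, 0.1% parasitemia final) in RPMI 1640 with 0.5% Albumax, exposed to compounds 96 h at 37 C, 5% CO2. Growth inhibition read as decreased luciferase luminescence.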
Potency means the concentration at half of the fitted maximal effect.

Compound	Potency
Cc1ccc(CN2CCC(n3nccc3NC(=O)c3ccccc3C)CC2)o1	12.6 µM (active)
O=C(NCc1ccco1)c1cc2sccc2n1Cc1ccc(F)cc1	11.2 µM (active)
CCCn1c(CN2CCN(C(=O)OCC)CC2)nc2cc(NC(=O)C(C)C)ccc21	10 µM (active)
COc1cc(C2Oc3ccccc3C=C2[N+](=O)[O-])cc(OC)c1OC (stereo not drawn)	12.6 µM (active)
Cc1ccc2c(CN(C)Cc3cccc(F)c3)cc(=O)oc2c1C	12.6 µM (active)
CC#CC#Cc1cccc(=O)o1	3.98 µM (active)
O=C(N[C@@H](Cc1ccccc1)C(=O)CCl)OCc1ccccc1	inactive
COc1cccc(/C=C2\SC(=S)N(CCC(=O)N3CCCCC3CCO)C2=O)c1 (stereo not drawn)	6.31 µM (active)
COc1ccc(-n2c(C)cc(C(=O)Cn3c(NCCO)nc4ccccc43)c2C)cc1	10 µM (active)
O=C1NC(=S)S/C1=C\C=C\c1ccc([N+](=O)[O-])o1	2 µM (active)
O=S(=O)(c1ccc(F)cc1)N1CCN(c2nc(-c3ccc(F)cc3)cs2)CC1	11.2 µM (active)
COc1cccc(CN2CCN(c3nc4nonc4nc3N3CCCCC3)CC2=O)c1	1.78 µM (active)
Cc1ccccc1CN(C)Cc1cc(=O)oc2c(C)c(C)ccc12	15.8 µM (active)
COc1ccc([C@@]2(C(C)C)ON(c3ccccc3C(F)(F)F)C2=O)cc1	0.501 µM (active)
COc1ccc(OCCOc2ccc(S(=O)(=O)N3CCCC3)cc2C(N)=O)cc1	10 µM (active)
COCCN1CCCC(CNCc2cn(C)nc2-c2ccc(Oc3ccccc3)cc2)C1 (stereo not drawn)	7.08 µM (active)
CCC(=O)Nc1ccc(C(=O)Cn2ncc(Cl)c(Cl)c2=O)cc1	15.8 µM (active)
CCc1nc(SCC(=O)Nc2ccc(N(C)C)cc2)n[nH]1	2.82 µM (active)
COc1ccc(CNCc2ccc3ccccc3c2)c(OC)c1	11.2 µM (active)
CC(=O)O[C@H]1C(=O)[C@@]2(C)[C@H]([C@H](OC(=O)c3ccccc3)[C@]3(O)C[C@H](OC(=O)[C@H](O)[C@@H](NC(=O)c4ccccc4)c4ccccc4)C(C)=C1C3(C)C)[C@]1(OC(C)=O)CO[C@@H]1C[C@@H]2O	0.501 µM (active)
COc1cc(NCc2ccc3nc(N)nc(N)c3c2C)cc(OC)c1OC	0.199 µM (active)

Compound	Potency
N=c1c2c3c(sc2ncn1Cc1ccccc1)CCCC3	inactive
COc1ccc(/C=C2\CCC/C(=C\C=N\N(C)C)C2=O)cc1	12.6 µM (active)
CCN(CC)c1ccc(/C=C/c2cccc[n+]2C)c(OC)c1	0.141 µM (active)
O=C(CSc1nnc(NC(=O)c2ccccc2[N+](=O)[O-])s1)NCC1CCCO1 (stereo not drawn)	14.1 µM (active)
CSc1ccc(/C=C/C(=O)c2ccc(NC(=O)C(C)C)cc2)cc1	inactive
COc1ccc(S(=O)(=O)Nc2cccc(-c3ccc(N4CCCCCC4)nn3)c2)c(OC)c1	11.2 µM (active)
CC(=O)c1cccc(Oc2cc(NN3CCCCC3)c([N+](=O)[O-])cc2[N+](=O)[O-])c1	11.2 µM (active)
NC(=O)C1CCN(c2nc(C3CC3)nc3c2nnn3Cc2ccccc2Cl)CC1	3.16 µM (active)
C=C1C(=O)O[C@@H]2C[C@@H](C)[C@@H]3C=CC(=O)[C@@]3(C)[C@@H](OC(C)=O)[C@H]12	1.41 µM (active)
CCC(=O)Nc1ccc2c(c1)ncn2-c1ccccc1OC	11.2 µM (active)
CN(Cc1ccccc1Cl)C(=O)C1CCC(=O)N(CCc2cccc(F)c2)C1 (stereo not drawn)	7.94 µM (active)
O=C(C1CC1)N1CCc2cc(Br)cc(S(=O)(=O)NCc3ccco3)c21	11.2 µM (active)
CCC1OC(=O)C[C@@H](O)[C@H](C)[C@@H](OC2OC(C)CC(N(C)C)C2O)[C@@H](CC=O)C[C@@H](C)C(=O)/C=C/[C@]2(C)OC2C1C (stereo partly drawn)	1.78 µM (active)
CC(C)CC1NC(=S)N(Cc2ccccc2)C1=O (stereo not drawn)	3.98 µM (active)
CCOC(=O)CC(Nc1nc(N2CCOCC2)nc(N2CCOCC2)n1)c1ccccc1Cl (stereo not drawn)	3.98 µM (active)
CCC(=O)c1ccc(N2CCN(C(=O)c3cc([N+](=O)[O-])ccc3N3CCN(C)CC3)CC2)c(F)c1	11.2 µM (active)
CCN(CC)CCOC(=O)c1ccc(NC(=O)C(C)NC(=O)C23CC4CC(CC(C4)C2)C3)cc1 (stereo not drawn)	12.6 µM (active)
CCOC(=O)C1CCCCN1Cc1cccc(OCc2ccccc2)c1 (stereo not drawn)	12.6 µM (active)
CC(C)n1nc(C(=O)Nc2cccc(S(=O)(=O)NCc3ccco3)c2)c2ccccc2c1=O	7.94 µM (active)
CCOc1ccc(-c2cc(C(=O)N/N=C(\C)c3cccnc3)c3ccccc3n2)c(OCC)c1	14.1 µM (active)
O=C1/C(=C/c2ccccc2F)SC(=S)N1CC(=O)N1CCCCC1c1cccnc1 (stereo not drawn)	10 µM (active)

Compound	Potency
Cn1c(=O)[nH]c(=O)c2c1nc(NCc1ccccc1)n2Cc1ccc(F)cc1	3.55 µM (active)
O=C(NC1CCCCC1)c1ccc(CS(=O)Cc2ccccc2Cl)o1 (stereo not drawn)	12.6 µM (active)
COc1ccc(Cl)cc1NC(=O)c1noc(C)c1[N+](=O)[O-]	12.6 µM (active)
CC(C)C[C@H](NC(=O)c1[nH]cnc1C(=O)N[C@@H](C)C(=O)OC(C)(C)C)C(=O)OC(C)(C)C	10 µM (active)
Cc1ccc(C)c(C(=O)CN2C3=NCCCN3c3ccccc32)c1	5.62 µM (active)
O=C(Nc1nc(-c2ccccn2)cs1)C1COc2ccccc2O1 (stereo not drawn)	6.31 µM (active)
O=C(COC(=O)C1C2CC3OC(=O)C1C3C2)Nc1ccccc1 (stereo not drawn)	inactive
Cc1ccc(NC(=O)/C(=C\c2ccc([N+](=O)[O-])cc2)NC(=O)c2ccccc2)cc1	2.82 µM (active)
O=C(CCN1CCN(S(=O)(=O)c2cccc([N+](=O)[O-])c2)CC1)Nc1ccccc1F	10 µM (active)
Cc1ccccc1NC1=NCC(c2ccc([N+](=O)[O-])cc2)S1 (stereo not drawn)	11.2 µM (active)
N#Cc1ncc(-c2ccc3c(c2)OCCOCCOCCOCCOCCO3)nc1C#N	12.6 µM (active)
CCC1CCCCN1CCCNC(=O)c1ccc(CS(=O)(=O)c2ccc(Br)cc2)o1 (stereo not drawn)	5.01 µM (active)
COc1ccc(OC)c(CNC(=O)c2ccc(C)c(NC(=O)C3=C(C)OCCS3)c2)c1	10 µM (active)
COc1ccccc1NS(=O)(=O)c1ccc2oc(SCc3ccc(C#N)cc3)nc2c1	12.6 µM (active)
Cn1c(=O)c([N+](=O)[O-])c(-n2ccnc2)c2ccccc21	14.1 µM (active)
CN(Cc1cccc(Cl)c1Cl)C(=O)c1ccc(NC(=O)CC#N)cc1	4.47 µM (active)
CC(C)(C)Nc1nc(Cl)nc(NC2CCCCC2)n1	12.6 µM (active)
CCN1C(=O)c2ccccc2Sc2ccc(C(=O)NCCCN3CCCCC3)cc21	10 µM (active)
Cc1cc(OCC(=O)N2CCCC2)cc(C)c1Cl	inactive
CSc1cccc(CN2CCC(Oc3cccc(C(=O)N4CCCC4)c3)CC2)c1	12.6 µM (active)
C#CCOCCOCCOCCNc1nc(N2CCN(C(=O)Cn3cc(CCCCN)nn3)CC2)nc(N2CCN(C(=O)[C@H](C)n3cc(CCCN=C(N)N)nn3)CC2)n1	1 µM (active)

Compound	Potency
CCc1ccc(NC2=CC(=O)C(=O)c3ccccc32)cc1	0.447 µM (active)
O=C1CN(C(=O)c2ccc(Cl)c(S(=O)(=O)N3CCc4ccccc43)c2)c2ccccc2N1	12.6 µM (active)
CCOc1ccccc1C(=O)NCC(=O)NCCc1ccc(S(N)(=O)=O)cc1	inactive
O=C(Nc1ccsc1C(=O)O)c1cccc(C(F)(F)F)c1	inactive
CC(C)N(C(=O)CSc1nnc(-c2ccc3c(c2)OCO3)n1C)C(C)C	10 µM (active)
COc1cnc(-c2ccccn2)nc1N(C)c1ccccc1	2 µM (active)
COc1ccc(S(=O)(=O)N/N=C(/C)c2ccco2)cc1	inactive
CC(C)c1[nH]nc2c1C(C1C=CCCC1)C(C#N)=C(N)O2 (stereo not drawn)	14.1 µM (active)
CC(=O)N1CN(C2CCCC2)Cc2c1sc1c2CCCC1	6.31 µM (active)
CCCCNC(=O)c1onc(CSc2ccccc2C)c1C(=O)O	inactive
COCCNCC(=O)NC12CC3CC(CC(C3)C1)C2	inactive
CCOc1ccc(-n2c(N)c(-c3nc4ccccc4n3C)c3nc4ccccc4nc32)cc1	3.98 µM (active)
COc1cc2c(O)c3c(c(-c4ccc5c(c4)OCO5)c2cc1OC)C(=O)OC3	6.31 µM (active)
Cc1cccc(N2CCN(C(=O)C3CCN(c4ncnc5c4nc4n5CCCCC4)CC3)CC2)c1C	11.2 µM (active)
Cc1cccc(CSc2cccc3cccnc23)c1	12.6 µM (active)
CC1(C)COC(/C=C/c2cccc([N+](=O)[O-])c2)=N1	8.91 µM (active)
Cc1ccc(C(=O)c2cc([N+](=O)[O-])ccc2N2CCOCC2)c(C)c1	14.1 µM (active)
CC(C)(C)OC(=O)[C@H](Cc1ccccc1)NC(=O)c1nc[nH]c1C(=O)N1CCN(C(=O)OC(C)(C)C)CC1	12.6 µM (active)
CC[C@H]1OC(=O)[C@H](C)[C@@H](O[C@H]2C[C@@](C)(OC)[C@@H](O)[C@H](C)O2)[C@H](C)[C@@H](O[C@@H]2O[C@H](C)C[C@H](N(C)C)[C@H]2O)[C@](C)(O)C[C@@H](C)CN(C)[C@H](C)[C@@H](O)[C@]1(C)O	0.631 µM (active)
C[C@@H]1c2cccc(O)c2C(O)=C2C(=O)[C@@]3(O)C(O)=C(C(N)=O)C(=O)[C@@H](N(C)C)[C@@H]3[C@@H](O)[C@@H]21	2.51 µM (active)
